Experimental findings from PubChem BioAssay (NCATS) are described below.

The nature of assay [1]: Cell Viability - MRC5 (AID 434; calls by dose curve;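 note: potency is the fitted concentration of half-maximal effect; cells exposed to compound for 40 hours at 37 °C; potency reflects cytotoxicity seen as loss of intracellular ATP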). Particulars: MRC5 lung fibroblast viability, qHTS. Put shortly:
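Decrease in intracellular ATP, quantified by luciferase light output, reflects compound toxicity toward MRC5 cells exposed for 40 hr in complete culture medium. Concentration-response curves, scaled between DMSO and 100 uM tamoxifen, gave AC50 values.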
On the technique in general: In qHTS, concentration-response curves come from the screen itself.

Assay [2] is described as follows: Cell Viability - HUV-EC-C (AID 542). Note: % is set by controls: 0 for no effect and ±100 for the full control effect; nearly all actives have a fitted effect of over 35% in size. To be noted: HUV-EC-C endothelial cell viability, qHTS; series mostly up to 92.2 µM. In short, it runs like this: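 Cells were seeded at 1000 per well and incubated 5 hr at 37 °C before compound addition. After 40 hr at 37 °C, CellTiter-Glo reagent was added for 20 min and luminescence read. AC50 values came from Hill-equation modelling.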

Assay [3] can be described thus: Cellular Toxicity (caspase-3) HepG2 (AID 654).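 Note: cells exposed to compound for 16 hours before reading; 0% = DMSO alone and 100% = caspase signal from 100 µM tamoxifen.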 Particulars: HepG2 caspase-3 activation, luminescence; series mostly up to 92.2 µM. Put shortly:
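Caspase 3/7 activation in HepG2 is measured as rising luminescence after a 16 hr treatment at 37 °C. Values are scaled between DMSO basal and 100 uM tamoxifen, and AC50 is fitted with the Hill equation.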

Assay [4] can be described thus: Cellular Toxicity (caspase-3) HUV-EC-C (AID 656). Particulars: HUV-EC-C cells, caspase-3 activation (apoptosis); series mostly up to 92.2 µM. Put shortly:
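HUV-EC-C endothelial cells, 1000/well, were pre-incubated 5 hr at 37°C, then exposed to compounds for 16 hr at 37°C. Caspase-Glo 3/7 luminescence was read after 20 min at room temperature. AC50 came from Hill fits, normalized to DMSO and 100 uM tamoxifen.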

Assay [5] can be described thus: Cellular Toxicity (caspase-3) SHSY5Y (AID 657). Particulars: SH-SY5Y caspase-3 activation; series mostly up to 91.7 µM. In short, it runs like this:
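SH-SY5Y human neuroblastoma cells (1500/well) were treated with compounds for 16 h at 37 °C, then Caspase-Glo 3/7 luminescence was read after 1 h at room temperature. Data normalized to DMSO and 10 uM staurosporine; AC50 from Hill fits.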

Assay [6] in a line: Cellular Toxicity (caspase-3) BJ (AID 658). Particulars: BJ fibroblasts, luminescence; Potency: caspase-3 activation; series mostly up to 91.7 µM. In short, it runs like this: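 Plated BJ cells (1000/well) rested 5 hr, received compound for 16 hr at 37 °C, then Caspase-Glo 3/7 reagent for 1 hr at room temperature before luminescence reading.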
The nature of assay [7]: Cellular Toxicity (caspase-3) MRC-5 (AID 659). Particulars: MRC-5 cells, luminescence, normalized: DMSO 0%, 10 µM staurosporine 100%; series mostly up to 91.7 µM. Put shortly: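 Apoptosis readout in MRC-5 cells: luciferase light generated after caspase 3/7 cleaves a peptide-aminoluciferin substrate, measured post 16 hr compound incubation at 37 °C.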
A short description of assay [8]: Cellular Toxicity (caspase-3) H-4-II-E (AID 663).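 Note: cells exposed to compound for 16 hr before readout.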 Particulars: H-4-II-E rat hepatoma; Potency: caspase-3 activation; series mostly up to 92.2 µM. In short, it runs like this: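 Caspase 3/7 activation measured in H-4-II-E cells in complete culture medium after 16 hr treatment at 37 °C, using luciferase-coupled substrate readout; AC50 values come from Hill-equation fits of normalized concentration-response data.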

Assay [9] can be described thus: Cellular Toxicity (caspase-3) Hek293 (AID 664).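 Note: cells exposed to compound for 16 h at 37 °C before readout.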 Particulars: HEK293 caspase-3 activation, DMSO = 0%, 100 µM tamoxifen = 100%; at 92.2 µM (top of the series). In short, it runs like this: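 qHTS, HEK293 (human embryonic kidney), 16 h cpd exposure in complete medium. Caspase-3/7 activation = luminescence increase; normalized to DMSO/100 uM tamoxifen; Hill-fit AC50.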

Assay [10] can be described thus: Cellular Toxicity (caspase-3) N2a (AID 665).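 Note: compound exposure lasted 16 h at 37 °C before readout.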 Particulars: N2a cells, luminescence, normalized: DMSO 0%, 10 µM staurosporine 100%; series mostly up to 92.2 µM. Put shortly:
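Caspase-3/7 activation, measured as increased luminescence from aminoluciferin release, is quantified in mouse N2a cells exposed to compounds for 16 h. Values are normalized to DMSO and 10 uM staurosporine, with AC50 derived by Hill modelling.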

The nature of assay [11]: Cellular Toxicity (caspase-3) NIH 3T3 (AID 666).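 Note: caspase signal read after 16 h compound exposure; 0% = DMSO basal and 100% = 100 µM tamoxifen stimulation.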 To be noted: NIH 3T3 caspase-3 activation, apoptosis/toxicity, 0% DMSO, 100% is 100 µM tamoxifen; series mostly up to 92.2 µM. Put shortly: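 Cells were plated at 1000 per well and incubated 5 hr at 37°C, then compound was added for 16 hr. Caspase-Glo 3/7 reagent followed for 20 min at room temperature before luminescence was read.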

Assay [12] can be described thus: Cellular Toxicity (caspase-3) Renal Proximal Tubule (AID 667).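 Note: cells exposed to compound for 16 hours at 37 °C before detection.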 Particulars: renal proximal tubule cells, primary cells freshly taken from rat; Potency: caspase-3 activation; series mostly up to 91.7 µM. In short, it runs like this:
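Primary rat proximal tubule cells, 1000/well, 5 h plating at 37 °C, then compound 16 h at 37 °C. Caspase-Glo 3/7 reagent, 1 h RT, luminescence. Normalized to DMSO (basal) and 10 uM staurosporine (100%); Hill-fit AC50.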

The nature of assay [13]: MultiTox-Fluor Cytotoxicity Assay - LYMP1-003 - Live Cells (AID 962).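 Note: 0% = DMSO only and full loss = 92 µM tetraoctylammonium bromide; cytotoxic hits lower the live-cell protease signal.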 Particulars: LYMP1-003 lymphoblastoid cells, MultiTox-Fluor live-cell protease fluorescence; series mostly up to 92.2 µM. Put shortly: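 Acute cytotoxicity is scored as a drop in live-cell protease activity in human lymphoblastoid LYMP1-003 cells after 16 hr compound exposure at 37 C. AC50 values come from Hill-equation modelling of concentration-response data.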

A short description of assay [14]: qHTS Assay for Identification of Small Molecule Inducers of Hypoxia Response (AID 2120; active = well fitted curve in the direction sought with a large enough effect in the signal ratio, with a control signal flat, not every such curve was filed as active; the % refers to the signal ratio; note: 0% is about no effect). To be noted: hypoxia response reporter cells, beta-lactamase ratio readout; series mostly up to 104 µM. Put shortly:
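Cell-based qHTS for reporter induction: hypoxia response element controlled beta-lactamase in ME-180 cells. Compounds incubated 17 h at 37 degrees C; activity from blue/green (460/530 nm) ratio, inducers ranked by AC50.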

Assay [15] deals with Peroxisome proliferator-activated receptor alpha (Homo sapiens) (UniProt Q07869). The experiment in a line: qHTS assay for small molecule agonists of the peroxisome proliferator-activated receptor alpha (PPARalpha) signaling pathway (AID 651778). Note: % of control where 0% means no effect. To be noted: PathHunter PPARalpha complementation, chemiluminescence, 6 h; max response: stronger effect = higher value. Put shortly:
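Cells plated at 2,000/well and held overnight at 37 C, 5% CO2, then compound added by pin tool for 6 hr; after PathHunter detection reagent and 60 min at room temperature, chemiluminescence from enzyme complementation was read.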

Assay [16] in a line: qHTS assay for small molecule agonists of the antioxidant response element (ARE) signaling pathway measured by Nrf2-dependant transcriptional activity - cell viability counter screen (AID 720653; active = well fitted curve in the direction sought with a large enough effect in the repeat runs; an effect the other way counts as inactive or inconclusive; note: % is set by controls: 0 for no effect and ±100 for the full control effect). Particulars: ARE-bla HepG2 viability, CellTiter-Glo ATP luminescence, 16 h; max response: stronger effect = lower value. Put shortly:
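ARE-bla HepG2 cells (2,000/well) rested 5 hrs at 37C/5% CO2, then exposed to compounds in DMSO for 16 hrs. Viability was read in the same wells as intracellular ATP by luminescence, 30 min at room temperature after reagent addition.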

The nature of assay [17]: qHTS assay for cell viability of HEK293 cells (AID 743288). Note: % is set by controls: 0 for no effect and ±100 for the full control effect; nearly all actives have a fitted effect of over 50% in size. To be noted: ATP luminescence (CellTiter-Glo), 18 h; max response: stronger effect = lower value. In short, it runs like this:
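After 18 h compound exposure at 37 C, parental HEK293 cells (2,000/well) are lysed with CellTiter-Glo and luminescence is read following 30 min at room temperature.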

Assay [18] in a line: qHTS assay for cell viability of the p53RE-bla HCT-116 cell line (AID 743292). Note: % is set by controls: 0 for no effect and ±100 for the full control effect; nearly all actives have a fitted effect of over 55% in size. To be noted: p53RE-bla HCT-116 viability, ATP luminescence, 16 h; series mostly up to 95 µM. In short, it runs like this:
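Viability of compound-treated p53RE-bla HCT-116 cells is taken from ATP-dependent luciferase luminescence. Treatment lasts 16 h at 37 C after a 5 h settling period; detection follows 30 min at room temperature.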

Assay [19] in a line: Cellular Toxicity (caspase-3) Mesangial (AID 660).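 Note: combined caspase 3 and 7 activity read by Caspase-Glo luminescence; cells exposed to compound for 16 h before the caspase read.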 To be noted: mesangial cells, normalized: DMSO 0%, 100 µM tamoxifen 100%; series mostly up to 91.7 µM. In short, it runs like this: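 Seed cells derived from normal human renal glomeruli, incubate 5 h, add compounds across concentrations and incubate 16 h at 37 °C. Caspase 3/7 activation is then quantified by luciferase light, with AC50 derived by Hill modeling.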

A short description of assay [20]: Cell Viability - LYMP2-003 (AID 965).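 Note: cells exposed to compounds for 24 h before reading; nearly all actives have a fitted effect of over 50% in size.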 Note: potency is the fitted concentration of half-maximal effect. To be noted: LYMP2-003 lymphoblastoid cell viability; series mostly up to 92.2 µM. In short, it runs like this: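 Human lymphoblastoid cells (2500/well) were pre-incubated 5 hr at 37 C, then exposed to compounds over a concentration range for 24 hr at 37 C. Intracellular ATP was read by CellTiter-Glo luminescence; AC50 came from Hill-equation fits.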

Values joined by “and” are separate entries in the source; they are usually repeats but may differ in a detail not shown here. Equal entries are not always repeated. Unmarked numbers belong to inactive results. Inconclusive results are not listed. Active and inactive are the calls of the source. Unless noted, calls come from the whole dose curve; as a rule, active = well fitted curve in the direction sought with a large enough effect; inconclusive = small, poorly fitted or top-dose-only effect, or another doubt; inactive = no such curve, though single readings can be large; an effect the other way counts as inactive or inconclusive.

Sequence of Peroxisome proliferator-activated receptor alpha (Homo sapiens) (Q07869 whole entry, looked up): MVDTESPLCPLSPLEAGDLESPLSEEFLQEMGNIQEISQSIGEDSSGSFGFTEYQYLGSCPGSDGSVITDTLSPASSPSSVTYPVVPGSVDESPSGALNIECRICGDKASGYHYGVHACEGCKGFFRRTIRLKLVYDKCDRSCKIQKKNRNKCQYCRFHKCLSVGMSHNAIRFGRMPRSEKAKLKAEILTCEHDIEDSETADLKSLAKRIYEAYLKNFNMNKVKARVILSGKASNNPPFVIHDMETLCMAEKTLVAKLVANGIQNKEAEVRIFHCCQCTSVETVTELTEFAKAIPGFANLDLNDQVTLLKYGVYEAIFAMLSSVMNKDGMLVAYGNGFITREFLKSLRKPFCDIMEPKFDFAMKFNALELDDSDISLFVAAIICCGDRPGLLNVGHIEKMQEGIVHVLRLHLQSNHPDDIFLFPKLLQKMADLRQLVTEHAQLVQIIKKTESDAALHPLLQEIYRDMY

For the compound `Nc1ccc(-c2ccc(N)c(O)c2)cc1O`, the Potency in [1] is more than 92 µM. The Potency result in [2], in assay [3], in [4], in assay [5], in assay [6] and in [8] was “inactive” throughout. Moreover, the Potency result in assay [12], in [13], in [14] and in assay [18] was “inactive” in each case. Further, the compound was called inactive in assay [7], in [10] and in [11]. Further, the caspase-3 activation in assay [9] was 0.00867%. Further, the max response in assay [15] is -5.39%; in [16] it was 1.43%; in [17], -18.5%.
For the compound `Cc1cc2nc(N)sc2cc1C`, the Potency in assay [1] is more than 92 µM. The Potency entry in [3], in assay [4], in [5], in assay [6], in assay [8] and in assay [13] was “inactive” throughout. Further, the Potency result in [20], in assay [14] and in assay [18] was “inactive” each time. Moreover, the call in assay [7], in [19] and in [10] was inactive. For the same compound, the caspase-3 activation in [9] was -7.89%. Also, the max response was -4.39% in [15], -19.7% in [16] and -12.3% in [17].
Turning to `Oc1cc(Cl)cc(Cl)c1Cl`, the Potency in assay [1] was more than 92 µM. The Potency result in [2], in assay [3], in assay [4], in assay [5], in [6] and in [8] was “inactive” in each case. In addition, the Potency entry in assay [12], in assay [13], in [20], in assay [14] and in assay [18] was “inactive” in each case. For the same compound, the result in assay [7], in assay [19], in assay [10] and in assay [11] was inactive. Also, the caspase-3 activation in [9] is -0.269%. The max response in assay [15] was 6.36%; in [16], -7.11%; in assay [17], -4.35%.
For `c1ccc(Nc2cccc3ccccc23)cc1`, in [1], the Potency was more than 92 µM. The Potency entry in assay [2], in [3], in [4], in assay [5], in assay [6] and in [8] was “inactive” each time. For the same compound, the Potency entry in assay [12], in [13], in assay [20], in [14] and in assay [18] was “inactive” throughout. Moreover, the call in [7], in assay [19], in assay [10] and in assay [11] was inactive. Also, the caspase-3 activation in assay [9] is 4.83%. For the same compound, the max response was -11.3% and -26.9% in assay [16]; -6.95% and -18% in assay [17].
On to `CC/C=C/C/C=C/C/C=C/CCCCCCCC(=O)OCC`, for which the Potency in [1] is more than 92 µM; in assay [20], 31.6 µM (active). Further, the Potency entry in assay [2], in assay [3], in assay [4], in assay [5], in assay [6] and in assay [8] was “inactive” each time. In addition, the Potency result in assay [12], in [13], in assay [14] and in [18] was “inactive” throughout. Also, the result in assay [7], in assay [10] and in [11] was inactive. Moreover, the caspase-3 activation in assay [9] is 7.96%. Moreover, the max response was 19.5% in assay [15] and -18.4% in [16].
Take `C=CC(=O)CC`: the Potency in assay [1] is more than 92 µM. Further, the Potency result in assay [2], in assay [3], in assay [4], in assay [5], in assay [6] and in [8] was “inactive” each time. For the same compound, the Potency result in assay [12], in assay [13], in assay [20], in [14] and in assay [18] was “inactive” throughout. Besides, the call in [7], in assay [19], in assay [10] and in assay [11] was inactive. Further, in [9], the caspase-3 activation was 0.103%. Moreover, the values for the max response in [15], in assay [16] and in assay [17] were 8.86%, -0.839% and -3.35%, respectively.
